Reference: ChEMBL document CHEMBL4513135, “CO-ADD screening of IQOG CSIS (Spain) compounds”
Where “and” joins values, the source holds several entries; their conditions need not be identical. Identical values can stand only once. Results with a measured potency or affinity are listed apart.

Columns and labels:
Klebsiella pneumoniae = settings: Concentration 32 ug.mL-1, ASSAY_TEST Inhibition of Bacterial Growth, detection method Absorption (OD600), MEDIA CAMHB, plate type 384well, NBS, CORNING #3640, time 18 hr
Candida albicans = settings: 32 ug/mL
Cryptococcus neoformans = settings: Concentration 32 ug.mL-1, ASSAY_TEST Inhibition of Fungal Growth, detection method Resazurin, Absorption (OD600-OD570), plate type 384well, NBS, CORNING #3640

| Compound | Inhibition (Klebsiella pneumoniae) | Inhibition (Candida albicans) | Inhibition (Cryptococcus neoformans) | Inhibition (Klebsiella pneumoniae; 32 ug/mL) | Inhibition (Cryptococcus neoformans; 32 ug/mL) |
| --- | --- | --- | --- | --- | --- |
| NC1(C(=O)O)CC1c1ccc2c(c1)OCO2 (stereo not drawn) | 1.95% | -1.13% | -2.53% |  |  |
| CC1=NC(=Cc2ccc([N+](=O)[O-])cc2)C(=O)O1 | -0.23% | -0.54% | -1.41% |  |  |
| COc1ccc(C2C(C#N)=C(Cl)Oc3c2ccc2ccccc32)cc1OC (stereo not drawn) | -4.48% | 18.1% | -55.36% |  |  |
| Cc1ccc(S(=O)(=O)N[C@H]2CC[C@H](O)CC2)cc1 | 11.86% | 0.9% | -40.23% |  |  |
| CCCC(=O)NCc1c(-c2ccc(Cl)cc2)nc2ccccn12 | -10.71% | 1.27% | -9.45% |  |  |
| N#CC1(Br)C(=N)Oc2ccc3ccccc3c2C1c1ccccc1 (stereo not drawn) |  | 5.08% and 2.03% |  | 8.56% and 13.61% | -52.48% and -41.25% |
| Cl.Cl.Cn1c(CNc2ccccc2)cc2cc(OCCCC3CCN(Cc4ccccc4)CC3)ccc21 | 5.5% | 1.7% | -74.16% |  |  |
| N#C/C(=C\c1ccccc1)C(=O)c1ccccc1 | 5.05% | 4.89% | 5.95% |  |  |
| CC1Cc2ccccc2N1/N=C/c1ccccc1 (stereo not drawn) | 2.26% | -2.78% | -3.88% |  |  |
| CC1=C(C(=O)O[C@@H]2C[C@@]3(C)CC[C@H]2C3(C)C)C(c2ccccc2)C(C#N)=C(N)O1 (stereo partly drawn) | -1.66% | 15.2% | -2.45% |  |  |
| COC(=O)C(NC(=O)c1ccccc1)=C(C)c1ccccc1 | 19.09% | -0.01% | -1.2% |  |  |
| Cn1ccnc1C1c2ccc3cccnc3c2Oc2nc3c(c(N)c21)CCC3 (stereo not drawn) | 5.38% | 2.9% | -104.91% |  |  |
| NNC(=O)c1cc2ccccc2n1Cc1ccccc1 | -14.14% | -0.41% | -2.53% |  |  |
| COc1nc(NC(C)=O)c(C#N)c(-c2ccccc2)c1C#N | 12.51% | 2.3% | -37.64% |  |  |
| COc1cccc(C2c3ccc4ccccc4c3OC(=NBr)C2(Br)C#N)c1 (stereo not drawn) | 5.65% | -0.64% | -51.44% |  |  |
| COC1=C(C#N)CCC(=O)N1 | 12.74% | 0.89% | -77.28% |  |  |
| C=C=CCN(C)Cc1cc2ccccc2n1C.O=C(O)C(=O)O | 9.39% | 1.88% | -29.39% |  |  |
| CCOC(=O)C1=C(C)OC(N)=C(C#N)C1c1ccncc1 (stereo not drawn) | 10.54% | -1.5% | -58.29% |  |  |
| Cl.Nc1c2c(nc3c1C(c1ccccc1)c1c(ccc4ccccc14)O3)CCCC2 (stereo not drawn) | 8.19% | 1.33% | -0.7% |  |  |
| Nc1nc(N)c(C=O)c(-c2ccccc2)c1C=O | -1.67% | 9.69% | -7.8% |  |  |
| N#Cc1c(N)nc(O)c(C#N)c1-c1ccccc1 | -0.05% | 5.45% | -42.69% |  |  |
| CC(C)(C)OC(=O)Nc1ccc(Br)cn1 | 23.74% | 1.83% | -55.05% |  |  |
| N#Cc1c(Cl)nc(Cl)c(C#N)c1-c1ccccc1 | 19.31% | 34.6% | -43.27% |  |  |
| Nc1c2c(nc3c1C(c1ccc(Cl)c(Cl)c1)c1ccc4ccccc4c1O3)CCCC2 (stereo not drawn) | -10.24% | 4.63% | -2.87% |  |  |
| Cn1c(CNNC(=O)c2ccco2)cc2ccccc21 | -22.42% | 1.4% | -3.17% |  |  |

| Compound | Inhibition (Klebsiella pneumoniae) | Inhibition (Candida albicans) | Inhibition (Cryptococcus neoformans) | Inhibition (Klebsiella pneumoniae; 32 ug/mL) | Inhibition (Cryptococcus neoformans; 32 ug/mL) |
| --- | --- | --- | --- | --- | --- |
| COc1cc(C2c3c(nc4c(c3N)CCC4)Oc3ccc4ccccc4c32)ccc1O (stereo not drawn) | 23.66% | -1.69% | -4.01% |  |  |
| COc1ccc2c(c1)cc(CN(C)C)n2C | 9.15% | -0.31% | -1.62% |  |  |
| CCOC(=O)C1=C(C)NC(N)=C(C#N)C1c1ccc(OC)cc1 (stereo not drawn) | 13.36% | 5.45% | -57.77% |  |  |
| COc1cccc(C2C(C#N)=C(N)Oc3[nH]nc(C)c32)c1 (stereo not drawn) | 26.54% | 0.08% | -0.28% |  |  |
| COc1ccc(C2c3c(ccc4ccccc34)OC(=N)C2(Br)C#N)cc1 (stereo not drawn) | 10.22% | 17.9% | -84.01% |  |  |
| COc1ccccc1C1c2ccc3ccccc3c2OC(=NBr)C1(Br)C#N (stereo not drawn) | 11.44% | 0.7% | -47.56% |  |  |
| COc1nc(N)c(C#N)c(-c2ccccc2)c1C#N | 5.51% | 1.23% | -13.41% |  |  |
| Cc1ccc(-c2c(C#N)c(N)nc3c2S(=O)(=O)OC3(C)C)cc1 | 10.18% | 1.92% | -1.83% |  |  |
| CCOC(=O)c1cc(C#N)c(N)nc1C | 5.86% | 2.73% | -17.38% |  |  |
| Cl.N#Cc1c(N)nc(NCCO)c(C#N)c1-c1ccccc1 | 7.62% | 1.4% | -7.17% |  |  |
| Cc1ccc(C(O)SNNc2nc(C)nc3c2c(C)nn3-c2ccccc2)cc1 (stereo not drawn) | 11.05% | -0.04% | -5.24% |  |  |
| O=Cc1cc2ccccc2nc1Cl | -2.74% | 7.94% | -7.31% |  |  |
| COc1ccc(-c2cc(-c3cc4ccccc4nc3Cl)cc(=O)[nH]2)cc1 | 10.14% | -0.7% | -53.36% |  |  |
| N#CC1=C(Cl)Oc2c(ccc3ccccc23)C1c1ccccc1 (stereo not drawn) | 10.59% | 4.15% | -59.47% |  |  |
| C/C=C(/C#N)C(=O)OC | 5.34% | -0.41% | -2.55% |  |  |
| Cc1nn(-c2ccccc2)c2nc(C)n3nc(-c4ccccc4)nc3c12 | 3.45% | -2.98% | -5.73% |  |  |
| Cc1ccc2nc(Cl)c(/C=N/N)cc2c1 | 10.01% | 15.7% | -3.85% |  |  |
| C#CCNc1ccc(Cl)nn1 | 15.08% | 3.36% | -43.23% |  |  |
| O=C(NNCc1c[nH]c2ccccc12)c1cccc2ccccc12 | 7.23% | 1.53% | -1.11% |  |  |
| COc1ccccc1C1C(C#N)=C(N)Oc2[nH]nc(C)c21 (stereo not drawn) | 0.76% | 2.02% | -7.07% |  |  |
| O=C(N/N=C/c1ccc([N+](=O)[O-])cc1)c1cc2ccccc2[nH]1 | 7.41% | 0.87% | -3.37% |  |  |
| N#Cc1c(-c2cccc([N+](=O)[O-])c2)c2ccc3ccccc3c2oc1=O |  | 4.25% and -0.04% and 3.33% |  |  |  |
| Cc1nc2c3cnn(-c4ccccc4)c3ncn2n1 | 15.65% | 0.21% | -3.17% |  |  |
| Cc1ccc(C(O)SNNc2ncnc3c2c(C)nn3-c2ccccc2)cc1 (stereo not drawn) | -18.74% | 1.06% | -5.03% |  |  |
| CCOC(=O)c1c[nH]c2ccc(OC)cc12 | 1.49% | 3.61% | -7.29% |  |  |

| Compound | Inhibition (Klebsiella pneumoniae) | Inhibition (Candida albicans) | Inhibition (Cryptococcus neoformans) | Inhibition (Klebsiella pneumoniae; 32 ug/mL) | Inhibition (Cryptococcus neoformans; 32 ug/mL) |
| --- | --- | --- | --- | --- | --- |
| CC(C(=O)O)c1c[nH]c2ccccc12 (stereo not drawn) | 21.1% | 31.5% | -3.89% |  |  |
| COc1cc(C=NNC(=O)Cc2c[nH]c3ccccc23)ccc1O | -2.6% | 0.74% | -1.83% |  |  |
| CSC1=NC2(CC2c2ccccc2)C(=O)N1 (stereo not drawn) | 20.57% | -0.24% | 1.03% |  |  |
| Cc1nc2c3cnn(-c4ccccc4)c3nc(C)n2n1 | 15.01% | -1.82% | -6.35% |  |  |
| N#CC1=C(Cl)Oc2c(ccc3ccccc23)C1c1cccc([N+](=O)[O-])c1 (stereo not drawn) | 4.09% | 6.77% | -37.01% |  |  |
| C1CNCCNCCNCCNC1 | 5.58% | 4.25% | -3.46% |  |  |
| O=Cc1c(-c2ccc(Br)cc2)nc2ccccn12 | 19.86% | 0.21% | -4.41% |  |  |
| COc1ccc(C2c3c(ccc4ccccc34)OC(=NBr)C2(Br)C#N)cc1 (stereo not drawn) | 26.17% | 10.1% | -63.65% |  |  |
| NNC(=O)C1(NC(=O)c2ccccc2)CC1c1cccc(O)c1 (stereo not drawn) | 19.56% | 0.45% | -0.7% |  |  |
| Cl.NC1(C(=O)O)CC1c1cccc(Cl)c1 (stereo not drawn) | 18.53% | 2.81% | -0.59% |  |  |
| C#CCNC.O=C(O)C(=O)O | 9.05% | 4.18% | -8.52% |  |  |
| C#CCNc1nc(NCCCCC2CCN(Cc3ccccc3)CC2)c(C#N)cc1C#N | -10.59% | 4.43% | -10.91% |  |  |
| COc1ccc2c(c1)cc(C(=O)O)n2C | 11.78% | 31.1% | -23.41% |  |  |
| CS(=O)(=O)O[C@H]1CC[C@H](OS(C)(=O)=O)CC1 | 13.68% | 3.52% | -30.83% |  |  |
| COc1cc(C2c3c(nc4c(c3N)CCCC4)Oc3ccc4ccccc4c32)cc(OC)c1OC (stereo not drawn) | 23.56% | 1.11% | -4.42% |  |  |
| CC(=O)C(=Cc1ccccc1)C(=O)O[C@H]1C[C@H](C)CC[C@H]1C(C)C | 13.75% | 10.8% | -6.7% |  |  |
| COc1ccc2cc(C3C(C(C)=O)=C(C)Oc4nc5c(c(N)c43)CCC5)c(Cl)nc2c1 (stereo not drawn) | 0.03% | 12.4% | -0.43% |  |  |
| CC(=O)Nc1nc(Cl)c(C#N)c(-c2ccccc2)c1C#N | 7.97% | 1.84% | -41.58% |  |  |
| CCOC(=O)c1c(C)nc(NCC2CCN(Cc3ccccc3)CC2)c(C#N)c1-c1ccccc1 | 9.84% | 2.46% | -54.17% |  |  |
| C#CC[n+]1ccccc1N.[Br-] | -10.26% | 1.82% | -3.96% |  |  |
| COc1ccc(/C=C2/N=C(c3ccccc3)OC2=O)cc1OC | -24.56% | -0.31% | -8.84% |  |  |
| CNCc1cc2cc(OC)ccc2n1C.Cl | 8.64% | -1.26% | 1.35% |  |  |
| COc1ccc(-c2cc(-c3cc4c(OC)ccc(OC)c4nc3Cl)cc(=O)[nH]2)cc1 | 5.89% | 0.7% | -87.69% |  |  |
| CCOC(=O)C1=C(C)OC(N)=C(C#N)C1c1ccccc1OC (stereo not drawn) | 15.52% | 23.3% | -0.68% |  |  |
| CC(=O)/C=C/C1CCN(Cc2ccccc2)CC1 | 7.64% | 0.43% | -60.96% |  |  |
